The text below walks through data of PubChem BioAssay (NCI).

Among the test systems are BT-549 breast; MDA-MB-435 melanoma; SW-620 colon; MCF7 breast; HCT-116 colon; HCC-2998 colon; KM12 colon.
Assay in all cases: NCI-60 one-dose screen, 48 h (100 = growth as untreated, 0 = no growth, -100 = all killed)
Common to all, as to settings: 10 µM

The panel holds about 83,000 compounds, 20% with a hit somewhere; the sample as a whole holds those more often.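 Single-dose data. Exposure time 48 hours. Values below 10 considered active.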 Unmarked numbers belong to inactive results. The source made the active and inactive calls.

For the compound `Cn1c(N)c(N=Nc2ccc(S(=O)(=O)Nc3nccs3)cc2)c(=O)n(C)c1=O`, the growth was 97.9% in the assay with BT-549 breast; 101% with MDA-MB-435 melanoma; 99% in the assay on SW-620 colon; 101% in the assay with MCF7 breast; 109% in the assay on HCT-116 colon; 95.9% with HCC-2998 colon. Also, the growth with KM12 colon is 104%.

As for `COc1ccc(Nc2cc(C)nc(NCCCNc3ccnc4cc(Cl)ccc34)n2)cc1`, the growth in the assay with BT-549 breast is -82.9% (active); with MDA-MB-435 melanoma it was -92.4% (active); in the assay with SW-620 colon, -56.7% (active); in the assay on MCF7 breast it was -48.8% (active); in the assay with HCT-116 colon it was -96.6% (active); with HCC-2998 colon, -70% (active). Further, the growth with KM12 colon is 20%.

As to `CCN(CC)CCC(=O)Nc1cccc2c1C(=O)c1c(c(O)c3ccccc3c1O)C2=O`, the growth with BT-549 breast is 68.8%; in the assay with MDA-MB-435 melanoma it was 91.6%; with SW-620 colon, 43.8%; with MCF7 breast it was 30.3%; in the assay on HCT-116 colon it was 44.9%; in the assay on HCC-2998 colon, 80.9%. Also, in the assay with KM12 colon, the growth was 56.9%.

As for `COc1cc(Cl)cc(-c2nn(-c3cccc(NC(=O)Nc4ccc(Cl)c(Cl)c4)c3)cc2-c2ccncc2)c1`, the growth in the assay with BT-549 breast was 29.4%; in the assay on MDA-MB-435 melanoma, 0.46% (active); with SW-620 colon, 13.3%; in the assay with MCF7 breast it was 4.66% (active); in the assay on HCT-116 colon, 9.22% (active); in the assay with HCC-2998 colon, 26.7%. Also, the growth in the assay with KM12 colon was 14.3%.

For `Cc1ccc(C)c(C(O)(c2cc(C)ccc2C)C2(O)CCCCC2)c1`, the growth in the assay with BT-549 breast was 100%; in the assay with MDA-MB-435 melanoma, 105%; with SW-620 colon, 96.8%; in the assay on MCF7 breast it was 97.6%; with HCT-116 colon it was 90.5%; with HCC-2998 colon, 108%. The growth in the assay on KM12 colon was 95.4%.

Regarding `Cc1cc(C)c2c(n1)sc1c(Nc3ccc(Cl)cc3)ncnc12`, the growth was 29.8% with BT-549 breast; 27.3% with MDA-MB-435 melanoma; 34% with SW-620 colon; 16.5% with MCF7 breast; 15.1% in the assay with HCT-116 colon; 54.4% in the assay on HCC-2998 colon. The growth with KM12 colon is 43.1%.

Take `COc1ccc2c(c1OC)O/C(=C\c1ncc([N+](=O)[O-])n1C)C2=O`: the growth in the assay with BT-549 breast is -41.3% (active); in the assay with MDA-MB-435 melanoma, -76.4% (active); in the assay on SW-620 colon, -21.2% (active); with MCF7 breast it was 28.9%; in the assay on HCT-116 colon it was 4.48% (active); in the assay with HCC-2998 colon, 34.6%. Besides, the growth in the assay with KM12 colon is 43.1%.

As to `O=C(N/N=C/c1cc2ccccc2c2ccccc12)c1cc(O)c(O)c(O)c1`, the growth is 49.4% with BT-549 breast; 35.3% in the assay on MDA-MB-435 melanoma; 25.4% in the assay with SW-620 colon; 67.6% in the assay with MCF7 breast; 26% in the assay on HCT-116 colon; 94.5% in the assay on HCC-2998 colon. The growth in the assay on KM12 colon was 83.2%.

For `CN(C)CC(O)c1ccc2cc(Br)c3ccccc3c2c1` (stereo unspecified), the growth with BT-549 breast was 75.8%; in the assay with MDA-MB-435 melanoma it was 42.4%; in the assay with SW-620 colon it was 63.7%; with MCF7 breast it was 35.1%; with HCT-116 colon, 41.2%; with HCC-2998 colon it was 25.8%. In addition, in the assay on KM12 colon, the growth was 48.6%.

`COc1cc(-c2cc(/C=C/C(=O)c3ccc4c(c3)OCO4)[nH]n2)cc(OC)c1OC`: the growth in the assay with BT-549 breast was 60.9%; in the assay with MDA-MB-435 melanoma, 31.2%; with SW-620 colon, 47.4%; in the assay with MCF7 breast it was 17.3%; in the assay on HCT-116 colon it was 31.4%; in the assay on HCC-2998 colon, 103%. Moreover, the growth in the assay with KM12 colon is 18%.

For `CCOC(=O)N1C=CC2C=CC1C1C=CC=CC2N1C(=O)OCC` (stereo unspecified), the growth with BT-549 breast was 89.4%; with MDA-MB-435 melanoma, 3.79% (active); in the assay on SW-620 colon, 82%; with MCF7 breast, 76.8%; in the assay with HCT-116 colon, 94.7%; with HCC-2998 colon it was 82.1%. For the same compound, the growth in the assay with KM12 colon is 84.9%.

With `Cc1nc2ccccc2c(N)c1-c1cc(C)c2c(C)nc3ccccc3c2n1`, the growth with BT-549 breast is 58.2%; with MDA-MB-435 melanoma, 69.4%; with SW-620 colon, -65.7% (active); with MCF7 breast, 31.2%; with HCT-116 colon, -82.1% (active); in the assay on HCC-2998 colon it was -35% (active). The growth in the assay on KM12 colon was -83.2% (active).

Regarding `c1ccc([C@H]2CN3CCSC3=N2)cc1`, the growth in the assay with BT-549 breast was 102%; in the assay on MDA-MB-435 melanoma, 101%; with SW-620 colon, 98.6%; in the assay with MCF7 breast it was 94.4%; in the assay on HCT-116 colon it was 110%; with HCC-2998 colon, 119%. Further, the growth in the assay with KM12 colon was 109%.

As for `O=C1C(=O)c2ccccc2C(O)=C1CCCc1ccc(C2CCCCCC2)cc1`, the growth in the assay with BT-549 breast was 58.2%; in the assay on MDA-MB-435 melanoma it was 33.9%; with SW-620 colon it was 32.9%; in the assay on MCF7 breast, 25.5%; in the assay on HCT-116 colon, 24.6%; in the assay with HCC-2998 colon it was 8.94% (active). The growth with KM12 colon was 37.8%.

As to `CCOC(=O)C(NC(=O)C(Cl)Cl)C(O)c1ccccc1` (stereo unspecified), the growth with BT-549 breast was 112%; with MDA-MB-435 melanoma, 94.9%; in the assay on SW-620 colon it was 100%; in the assay on MCF7 breast, 94.8%; in the assay with HCT-116 colon, 85.3%; with HCC-2998 colon, 110%. Besides, the growth with KM12 colon is 110%.

Turning to `COc1cc2cc3c(nc2cc1OC)CCN3Cc1ccc(NC(=O)Nc2ccc(F)cc2F)cc1`, the growth is 76.7% in the assay with BT-549 breast; 89% in the assay with MDA-MB-435 melanoma; 100% in the assay on SW-620 colon; 81.3% in the assay on MCF7 breast; 81.3% in the assay with HCT-116 colon; 85.1% in the assay with HCC-2998 colon. Besides, the growth in the assay with KM12 colon was 87.2%.

Consider `COc1ccc(Cn2c(C(N)=O)cc3c2-c2nc(N)ncc2CCC3)cc1`, for which the growth is 109% with BT-549 breast; 97.2% in the assay on MDA-MB-435 melanoma; 91.3% with SW-620 colon; 92.7% in the assay on MCF7 breast; 101% in the assay on HCT-116 colon; 104% in the assay on HCC-2998 colon. For the same compound, the growth in the assay on KM12 colon is 97.5%.

Turning to `Nc1cc2c(cc1Cl)-c1ccc([N+](=O)[O-])cc1/C2=N\O`, the growth is 89% with BT-549 breast; 51.3% with MDA-MB-435 melanoma; 38.6% with SW-620 colon; 79.2% in the assay with MCF7 breast; 43.2% with HCT-116 colon; 97.3% in the assay on HCC-2998 colon. Also, the growth in the assay on KM12 colon was 65%.
